Among all 39,000 compounds or so, about 3,300 (8.5%) were called active. Only a selection was taken, and actives are over-represented in it overall.

This test deals with HepG2. Kind of test: cytotoxicity call (relative viability < 0.9). The following applies: 10 µM.
Consider `CN[C@@H]1[C@@H](O)[C@@H](O[C@@H]2[C@@H](O)[C@H](O[C@H]3OC(CN)=CC[C@H]3N)[C@@H](N)C[C@H]2N)OC[C@]1(C)O`, for which the cytotoxicity call is “inactive”.

Take `C[C@@H]1CN([C@@H](C)CO)C(=O)c2cccc(NS(=O)(=O)c3cn(C)cn3)c2O[C@H]1CN(C)CC1CC1`: the cytotoxicity call was “inactive”.

`C[C@H]1CN([C@@H](C)CO)C(=O)c2cc(NC(=O)Nc3cccc4ccccc34)ccc2O[C@H]1CN(C)S(=O)(=O)c1ccc(F)cc1`: the cytotoxicity call was “inactive”.

For `C[C@H]1CN([C@@H](C)CO)C(=O)Cc2cc(NC(=O)CCC(F)(F)F)ccc2O[C@H]1CN(C)Cc1ccc(-c2ccccc2)cc1`, the cytotoxicity call was “active”.

On to `C[C@@H]1CN([C@H](C)CO)C(=O)c2cc(NC(=O)Nc3ccc(F)cc3)ccc2O[C@@H](C)CCCCO[C@H]1CN(C)Cc1ccc(C(F)(F)F)cc1`, for which the cytotoxicity call was “active”.

In the case of `C[C@@H]1CN([C@@H](C)CO)C(=O)c2cccc(NC(=O)c3ccc(-c4nccs4)cc3)c2O[C@@H]1CN(C)C(=O)Nc1ccc2c(c1)OCO2`, the cytotoxicity call was “inactive”.

For `COc1cc(C(=O)NCCCN2CCCN(CCCNC(=O)c3cc(OC)c(OC)c(OC)c3)CC2)cc(OC)c1OC`, the cytotoxicity call was “inactive”.

In the case of `O=C1O[C@H](c2ccccc2)[C@H](c2ccccc2)N2[C@H]1[C@@H](C(=O)N1CCCCCCC1)[C@]1(C(=O)Nc3ccc(C#CCCO)cc31)[C@H]2c1ccc(O)cc1`, the cytotoxicity call was “inactive”.

`Cc1noc(C)c1S(=O)(=O)N(C)C[C@@H]1Oc2c(NS(=O)(=O)c3cn(C)cn3)cccc2C(=O)N([C@H](C)CO)C[C@@H]1C`: the cytotoxicity call was “inactive”.

Consider `O=C(C[C@H]1C[C@H]2c3cc(NC(=O)NC4CCCC4)ccc3O[C@H]2[C@@H](CO)O1)NCc1ccc(-c2ccccc2)cc1`, for which the cytotoxicity call was “inactive”.

As for `COc1cccc2c1C(=O)c1c(O)c3c(c(O)c1C2=O)CC(O)(C(=O)CO)CC3OC1CC(N)C(O)C(C)O1.Cl` (stereo not drawn), the cytotoxicity call was “active”.

In the case of `CNC[C@@H]1OCCCC[C@@H](C)Oc2ccc(NC(=O)Nc3ccc(C(F)(F)F)cc3)cc2C(=O)N([C@H](C)CO)C[C@@H]1C`, the cytotoxicity call is “inactive”.

Regarding `COCC(=O)N1C[C@H](C)[C@H](OC)CN(C)C(=O)c2cc(NC(=O)Nc3cccc(F)c3)ccc2OC[C@@H]1C`, the cytotoxicity call was “inactive”.

Regarding `C[C@H](CO)N1C[C@H](C)[C@@H](CN(C)Cc2ccccc2)Oc2ccc(NC(=O)CCCN(C)C)cc2CC1=O`, the cytotoxicity call is “inactive”.

As for `C[C@H](CO)N1C[C@H](C)[C@@H](CN(C)C(=O)Nc2ccc(N3CCN(C)CC3)cc2)OCc2cnnn2CCCC1=O`, the cytotoxicity call is “inactive”.

Turning to `C[C@@H]1CCCCO[C@@H](CN(C)Cc2ccc(Cl)c(Cl)c2)[C@H](C)CN([C@@H](C)CO)C(=O)c2cc(NS(=O)(=O)c3ccccc3)ccc2O1`, the cytotoxicity call is “active”.

In the case of `C[C@@H]1CN([C@@H](C)CO)C(=O)c2cc(NC(=O)Cc3cn(C)c4ccccc34)ccc2O[C@H]1CN(C)Cc1ccc(-c2ccccc2)cc1`, the cytotoxicity call was “inactive”.

In the case of `COc1ccc(CN(C)C[C@@H]2OCCCC[C@@H](C)Oc3ccc(NC(=O)Nc4ccc5c(c4)OCO5)cc3C(=O)N([C@@H](C)CO)C[C@@H]2C)cc1`, the cytotoxicity call was “active”.

Regarding `C[C@@H]1CCCCO[C@@H](CN(C)C(=O)C2CCCCC2)[C@H](C)CN([C@@H](C)CO)C(=O)c2cc(NC(=O)Nc3ccc(C(F)(F)F)cc3)ccc2O1`, the cytotoxicity call was “active”.

With `COc1ccc(S(=O)(=O)Nc2cccc3c2O[C@H](CN(C)C(=O)Nc2c(C)noc2C)[C@@H](C)CN([C@@H](C)CO)C3=O)cc1`, the cytotoxicity call was “inactive”.

In the case of `COc1ccc(S(=O)(=O)Nc2cccc3c2O[C@H](CN(C)S(=O)(=O)c2ccc(C)cc2)[C@H](C)CN([C@@H](C)CO)C3=O)cc1`, the cytotoxicity call was “inactive”.

As for `C[C@H](CO)N1C[C@H](C)[C@H](CN(C)C(=O)Nc2ccc(C(F)(F)F)cc2)OCCCC[C@H](C)Oc2ccc(NC(=O)Nc3cccc4ccccc34)cc2C1=O`, the cytotoxicity call is “inactive”.

Consider `CC(C)NC(=O)Nc1ccc2c(c1)CC(=O)N([C@@H](C)CO)C[C@H](C)[C@H](CN(C)S(=O)(=O)c1ccc(Cl)cc1)O2`, for which the cytotoxicity call is “inactive”.

With `Cc1ccc(S(=O)(=O)N(C)C[C@H]2Oc3c(NS(=O)(=O)c4cn(C)cn4)cccc3C(=O)N([C@H](C)CO)C[C@H]2C)cc1`, the cytotoxicity call was “inactive”.

In the case of `O=C1c2ccccc2[C@](Cc2ccccc2I)(C(=O)O)[C@H](c2ccc(CO)cc2)N1C1CCCCC1`, the cytotoxicity call is “inactive”.

As for `CC(C)NC(=O)N[C@@H]1C=C[C@@H](CC(=O)NCCN2CCCC2)O[C@H]1CO`, the cytotoxicity call is “inactive”.

As for `C[C@@H]1CN([C@@H](C)CO)C(=O)CCCn2nncc2CO[C@H]1CN(C)C(=O)C1CC1`, the cytotoxicity call was “inactive”.

Turning to `C[C@@H]1CCCCO[C@@H](CN(C)C(=O)Nc2ccc(F)cc2)[C@H](C)CN([C@@H](C)CO)C(=O)c2cc(NC(=O)Nc3ccc(F)cc3)ccc2O1`, the cytotoxicity call was “inactive”.

Consider `CCN(CC)C(=O)c1ccc[n+](CC(N)=O)c1`, for which the cytotoxicity call was “inactive”.

In the case of `C[C@H]1CN([C@@H](C)CO)C(=O)c2cc(C#Cc3ccc(F)cc3)cnc2O[C@@H]1CN(C)Cc1ccccn1`, the cytotoxicity call is “inactive”.

For `[N-]=[N+]=Nc1ccccc1[C@@H]1OC(c2ccc(OCCCO)cc2)=N[C@]1(CCS(=O)(=O)c1ccccc1)C(=O)NC[C@@H](O)CO`, the cytotoxicity call was “inactive”.

On to `C[C@@H]1CN([C@@H](C)CO)C(=O)c2cccc(NC(=O)Nc3cccc4ccccc34)c2O[C@H]1CN(C)S(=O)(=O)c1ccc2ncsc2c1`, for which the cytotoxicity call is “inactive”.

In the case of `C[C@@H]1CCCCO[C@@H](CN(C)CC2CC2)[C@H](C)CN([C@@H](C)CO)C(=O)c2cc(NC(=O)Nc3cccc4ccccc34)ccc2O1`, the cytotoxicity call was “inactive”.

For the compound `C[C@@H]1CN([C@H](C)CO)C(=O)c2cc(NC(=O)Nc3ccc4c(c3)OCO4)ccc2O[C@@H](C)CCCCO[C@H]1CN(C)S(=O)(=O)c1ccc(Cl)cc1`, the cytotoxicity call is “active”.

In the case of `C[C@@H]1CN([C@@H](C)CO)C(=O)c2cc(NC(=O)c3ccccc3)ccc2O[C@@H](C)CCCCO[C@H]1CN(C)S(=O)(=O)c1ccc(Cl)cc1`, the cytotoxicity call is “active”.

In the case of `COc1ccc(CN(C)C[C@H]2OCCCC[C@@H](C)Oc3ccc(NC(=O)C4CCCCC4)cc3C(=O)N([C@@H](C)CO)C[C@H]2C)cc1`, the cytotoxicity call is “inactive”.

Turning to `CC(O)C1C(=O)N2C(C(=O)O)=C(SC3CNC(C(=O)N(C)C)C3)C(C)C12` (stereo not drawn), the cytotoxicity call is “inactive”.

On to `C[C@H](CO)N1C[C@H](C)[C@@H](CN(C)C(=O)Nc2ccc(C(F)(F)F)cc2)OCCCC[C@H](C)Oc2ccc(NS(C)(=O)=O)cc2C1=O`, for which the cytotoxicity call was “inactive”.

As for `O=C(C[C@@H]1C[C@@H]2c3cc(NC(=O)c4ccc5c(c4)OCO5)ccc3O[C@@H]2[C@@H](CO)O1)NCCc1ccccc1`, the cytotoxicity call is “inactive”.

On to `COc1cccc(C(=O)Nc2ccc3c(c2)C(=O)N(C)[C@H]2CC[C@H](CC(=O)NCC(F)(F)F)O[C@H]2CO3)c1`, for which the cytotoxicity call was “inactive”.

For `Cn1c(=O)c2c(nc(NCCN)n2C)n(C)c1=O`, the cytotoxicity call was “inactive”.

For the compound `CCC(=O)N[C@@H]1C=C[C@H](CC(=O)OC)O[C@@H]1CO`, the cytotoxicity call was “inactive”.

As to `C[C@H]1CN([C@@H](C)CO)C(=O)c2cc(NC(=O)Nc3ccc(C(F)(F)F)cc3)ccc2O[C@@H]1CN(C)S(=O)(=O)c1ccc(Cl)cc1`, the cytotoxicity call was “active”.

As to `Cn1c(C(=O)N2CCCO[C@@H](Cn3cccn3)C2)cc(=O)n(C)c1=O`, the cytotoxicity call is “inactive”.

For `C[C@@H]1CCCCO[C@@H](CN(C)C(=O)Nc2cccc3ccccc23)[C@H](C)CN([C@H](C)CO)C(=O)c2cc(NS(=O)(=O)c3cccs3)ccc2O1`, the cytotoxicity call was “inactive”.

As to `COc1ccc(C2Sc3ccccc3N(CCN(C)C)C(=O)C2OC(C)=O)cc1.Cl` (stereo not drawn), the cytotoxicity call is “inactive”.

For `Cc1c(C(=O)O)sc(=O)n1C`, the cytotoxicity call is “inactive”.

Take `Cc1ccc(S(=O)(=O)Nc2ccc3c(c2)C(=O)N([C@@H](C)CO)C[C@H](C)[C@H](CN(C)C(=O)Nc2cccc4ccccc24)OCCCC[C@H](C)O3)cc1`: the cytotoxicity call is “inactive”.

For `C[C@H](CO)N1C[C@H](C)[C@H](CN(C)Cc2ccc(-c3ccccc3)cc2)Oc2ccc(NS(=O)(=O)c3ccc(F)cc3)cc2CC1=O`, the cytotoxicity call is “active”.

For the compound `Cc1noc(C)c1S(=O)(=O)N(C)C[C@H]1Oc2ccc(NC(=O)CCC(F)(F)F)cc2CC(=O)N([C@@H](C)CO)C[C@@H]1C`, the cytotoxicity call is “inactive”.

With `C[C@H]1CN([C@@H](C)CO)C(=O)CCCn2nncc2CO[C@@H]1CN(C)C(=O)c1cc(-c2ccccc2)on1`, the cytotoxicity call was “inactive”.

Regarding `C[C@@H]1CCCCO[C@H](CN(C)Cc2ccc3c(c2)OCO3)[C@H](C)CN([C@@H](C)CO)C(=O)c2cc(NC(=O)NC3CCCCC3)ccc2O1`, the cytotoxicity call was “active”.

The values are drawn from the antibiotic and cytotoxicity screens of Wong et al. (2023).
